“And” between values parts separate entries of the source, which are not always exact repeats. Identical values can stand only once. Hit rate of the full screen: of about 5,500 compounds, about 2,000 (36%) were called active. Not shown: some 18% with an inconclusive outcome. The list shows a part of the results. Values without a mark were called inactive. No stated cut-off is given here; in the data, active means normalized growth mostly below about 0.91 (no sharp cut-off); inconclusive means no clear call, values can overlap the other calls; inactive means mostly above about 0.92.
Assay: chemical genetic growth profiling, strain panel (AID 1159580);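 further: tested at 20 µM; growth read once vehicle control cultures reached saturation at 30 °C; 1 = growth at the plate median or of vehicle wells; lower values mean less growth of the strain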
Settings: S. cerevisiae deletion strains, growth OD

CN(C)CCOC(=O)COc1ccc(Cl)cc1
normalized growth (locus YAL013W, strain DEP1, hits give low values): 1.02
normalized growth (locus YAL021C, strain ccr4, hits give low values): 0.955
normalized growth (locus YAL026C, strain drs2, hits give low values): 0.968
normalized growth (locus YAL030W, strain snc1, hits give low values): 0.973
normalized growth (locus YAL040C, strain CLN3, hits give low values): 1.06
normalized growth (locus YBL061C, strain skt5, hits give low values): 0.966
normalized growth (locus YBR009C, strain hhf1, hits give low values): 0.984
normalized growth (locus YBR021W, strain FUR4, hits give low values): 0.95
normalized growth (locus YBR023C, strain chs3, hits give low values): 0.965
normalized growth (locus YBR171W, strain sec66, hits give low values): 0.969
normalized growth (locus YBR229C, strain ROT2, hits give low values): 1.01
normalized growth (locus YBR231C, strain swc5, hits give low values): 0.96
normalized growth (locus YBR279W, strain paf1, hits give low values): 0.987
normalized growth (locus YCL011C, strain gbp2, hits give low values): 0.957
normalized growth (locus YCL016C, strain dcc1, hits give low values): 0.969
normalized growth (locus YCL029C, strain bik1, hits give low values): 1.04
normalized growth (locus YCL061C, strain MRC1, hits give low values): 0.969
normalized growth (locus YCL069W, strain vba3, hits give low values): 0.974
normalized growth (locus YCR088W, strain abp1, hits give low values): 0.956
normalized growth (locus YDL005C, strain med2, hits give low values): 0.972
normalized growth (locus YDL035C, strain GPR1, hits give low values): 1.05
normalized growth (locus YDL040C, strain nat1, hits give low values): 0.973
normalized growth (locus YDL074C, strain BRE1, hits give low values): 1.05
normalized growth (locus YDL101C, strain DUN1, hits give low values): 1.02
normalized growth (locus YDL134C, strain PPH21, hits give low values): 1.01
normalized growth (locus YDL185W, strain tfp1, hits give low values): 1.03
normalized growth (locus YDL192W, strain arf1, hits give low values): 1.04
normalized growth (locus YDR001C, strain nth1, hits give low values): 0.965
normalized growth (locus YDR069C, strain doa4, hits give low values): 0.953
normalized growth (locus YDR101C, strain arx1, hits give low values): 1.03
normalized growth (locus YDR137W, strain rgp1, hits give low values): 1.21 [resistant] (active)
normalized growth (locus YDR150W, strain NUM1, hits give low values): 1.03
normalized growth (locus YDR159W, strain sac3, hits give low values): 0.944
normalized growth (locus YDR162C, strain NBP2, hits give low values): 1.03
normalized growth (locus YDR195W, strain ref2): 1.02
normalized growth (locus YDR297W, strain sur2, hits give low values): 0.963
normalized growth (locus YDR318W, strain mcm21, hits give low values): 1.06
normalized growth (locus YDR334W, strain swr1, hits give low values): 0.933
normalized growth (locus YDR335W, strain msn5, hits give low values): 0.969
normalized growth (locus YDR388W, hits give low values): 1.03
normalized growth (locus YDR392W, strain spt3, hits give low values): 0.974
normalized growth (locus YDR502C, strain sam2, hits give low values): 1.09 [resistant] (active)
normalized growth (locus YEL003W, strain gim4, hits give low values): 0.957
normalized growth (locus YEL037C, strain rad23, hits give low values): 0.969
normalized growth (locus YEL061C, strain CIN8 (second series), hits give low values): 0.972
normalized growth (locus YEL061C, strain CIN8, hits give low values): 1.02
normalized growth (locus YER002W, strain NOP16, hits give low values): 0.971
normalized growth (locus YER015W, strain faa2, hits give low values): 0.972
normalized growth (locus YER016W, strain bim1, hits give low values): 0.968
normalized growth (locus YER110C, hits give low values): 1.05
normalized growth (locus YER111C, strain swi4, hits give low values): 0.98
normalized growth (locus YER155C, strain BEM2 (second series), hits give low values): 0.962
normalized growth (locus YER155C, strain BEM2, hits give low values): 1.01
normalized growth (locus YER167W, strain BCK2, hits give low values): 1.01
normalized growth (locus YFR010W, strain ubp6, hits give low values): 0.965
normalized growth (locus YGL078C, strain dbp3, hits give low values): 1.04
normalized growth (locus YGL086W, strain mad1, hits give low values): 1.06
normalized growth (locus YGL167C, strain pmr1, hits give low values): 0.968
normalized growth (locus YGL173C, strain kem1, hits give low values): 0.975
normalized growth (locus YGL227W, strain vid30, hits give low values): 0.965
normalized growth (locus YGL240W, strain doc1, hits give low values): 0.967
normalized growth (locus YGL248W, strain PDE1, hits give low values): 1.01
normalized growth (locus YGL253W, strain hxk2, hits give low values): 0.968
normalized growth (locus YGR078C, strain PAC10, hits give low values): 1.05
normalized growth (locus YGR135W, strain pre9, hits give low values): 1.03
normalized growth (locus YGR229C, strain SMI1, hits give low values): 1.06
normalized growth (locus YGR252W, strain gcn5, hits give low values): 1.01
normalized growth (locus YHR013C, strain ard1, hits give low values): 0.983
normalized growth (locus YHR027C, strain rpn1, hits give low values): 0.96
normalized growth (locus YHR030C, strain SLT2, hits give low values): 1.02 and 1.08
normalized growth (locus YHR079C, strain IRE1 (second series), hits give low values): 1.03
normalized growth (locus YHR079C, strain IRE1, hits give low values): 1.11
normalized growth (locus YHR094C, strain hxt1, hits give low values): 1.02
normalized growth (locus YHR129C, strain ARP1, hits give low values): 1.02
normalized growth (locus YHR142W, strain chs7, hits give low values): 0.962
normalized growth (locus YHR200W, strain rpn10, hits give low values): 1.06
normalized growth (locus YIL066C, strain RNR3, hits give low values): 1.04
normalized growth (locus YIL073C, strain SPO22, hits give low values): 1.08
normalized growth (locus YIL125W, strain kgd1, hits give low values): 1.01
normalized growth (locus YIR030C, strain dcg1, hits give low values): 1.03
normalized growth (locus YJL092W, strain hpr5, hits give low values): 0.943
normalized growth (locus YJL095W, strain BCK1 (second series), hits give low values): 0.965
normalized growth (locus YJL095W, strain BCK1, hits give low values): 1.05 and 1.09
normalized growth (locus YJL115W, strain asf1, hits give low values): 0.947
normalized growth (locus YJL129C, strain trk1, hits give low values): 1
normalized growth (locus YJL134W, strain LCB3, hits give low values): 1.01
normalized growth (locus YJL154C, strain vps35, hits give low values): 0.971
normalized growth (locus YJL164C, strain tpk1, hits give low values): 0.97
normalized growth (locus YJL166W, strain qcr8, hits give low values): 0.981
normalized growth (locus YJL168C, strain set2, hits give low values): 1.02
normalized growth (locus YJL187C, strain SWE1 (second series), hits give low values): 1.04
normalized growth (locus YJL187C, strain SWE1, hits give low values): 0.981
normalized growth (locus YJR043C, strain POL32, hits give low values): 1.09
normalized growth (locus YJR066W, strain TOR1, hits give low values): 0.974
normalized growth (locus YJR075W, strain HOC1, hits give low values): 0.98

From PubChem BioAssay AID1159580 (chemical genetic matrix, 2015)
